Hits are enriched below; roughly 2.8% of the tested compounds scored in any of these assays.
PAX8 inh HTS = lowers PAX8-driven luciferase in RMG-I cells; AID 652154; RMG-I TPO-luciferase reporter, SteadyGlo, 24 h; inhibition, % at 12.6 µM; 360,000 compounds, 1.2% hits;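 active means mean replicate inhibition at least 60% with every replicate also reaching 60%; inconclusive means only one of the two criteria is met; inactive means mean below 60% and not all replicates reaching 60%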;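 further: luciferase light reporting Pax8 driven TPO promoter activity; plate controls were median of neutral control wells for no effect and mitoxantrone controls for full effect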
EBV LMP1 NFkB = reduces LMP1-driven NF-kappaB luciferase signal. LMP1-induced NF-kappaB luciferase reporter cells, luminescence. inhibition, % at 12.5 µM. 350,000 compounds, 0.69% hits; in the data active means inhibition above about 41%; inconclusive means no clear call, values can overlap the other calls;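 further: 0% = neutral control wells and 100% = reference inhibitor control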
Peg3 promoter = inhibitors of Peg3 promoter; 360,000 compounds, 1.7% hits; inhibition, % at 20 µM; HeLa PEG-Prom luciferase reporter, luminescence, overnight;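 active means inhibition of at least 50% at 20 µM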
Shn3 3UTR inh = Schnurri-3 reporter inhibition in Clone20 osteoblasts. inhibition, % at 12.5 µM. AID 588674. 360,000 compounds, 0.52% hits. Clone20 osteoblast Shn3 3'UTR firefly luciferase, 24 h;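 active means mean inhibition of at least 75% with every replicate also reaching 75%; inconclusive means mean inhibition at least 75% but some replicate below; inactive means mean inhibition below 75%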;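 further: 0% = median of neutral control wells and 100% = pilot-screen positive control compound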
TRPM1 prom inh = inhibitors of MITF-driven TRPM1 promoter in melanoma cells; SK-MEL-5 TRPM1 promoter luciferase, 24 h; inhibition, % at 12.5 µM; 330,000 compounds, 0.83% hits; AID 488899;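 active means mean inhibition across replicates of 60% or more, whatever share of single replicates reaches that level; inconclusive means some that reach 60%, reason not given; inactive means mean inhibition across replicates below 60%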
HIF-2a block = blocks HIF-2a reporter activity | 786-0 RCC cells HIF-2a reporter, luciferase luminescence, overnight | inhibition, % at 18.8 µM | 360,000 compounds, 0.72% hits;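 active means inhibition of the luminescence signal of 40% or more relative to plate controls, in a single-dose primary screen at 18.75 µM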
* = called active by the depositor.

Results for Cc1ccc(-c2cc(-c3ccc(C)cc3)[n+](-c3ccc(C(=O)[O-])cc3)c(-c3ccc(C)cc3)c2)cc1 ?
PAX8 inh HTS: -3; EBV LMP1 NFkB: -1; Peg3 promoter: -8; Shn3 3UTR inh: -19; TRPM1 prom inh: 12; HIF-2a block: -29

Results for Cn1c(NN=O)nc2ccccc21 ?
PAX8 inh HTS: 37; EBV LMP1 NFkB: 5; Peg3 promoter: -5; Shn3 3UTR inh: 90*; TRPM1 prom inh: 42; HIF-2a block: -129

How did COC(=O)[C@]12OC[C@]34C([C@@H](O)[C@@H]1O)[C@]1(C)CC(=O)C(O)=C(C)[C@@H]1C[C@H]3OC(=O)[C@H](O)[C@@H]24 (some centres not stated) do in these assays?
PAX8 inh HTS: -2; EBV LMP1 NFkB: 16; Peg3 promoter: 28; Shn3 3UTR inh: -8; TRPM1 prom inh: 71*; HIF-2a block: 45*

How did COc1ccc(-n2c(O)c(/C=C3\C=Nc4ccc(Br)cc43)c(=O)[nH]c2=O)c(OC)c1 do in these assays?
PAX8 inh HTS: 17; EBV LMP1 NFkB: -13; Peg3 promoter: 11; Shn3 3UTR inh: 64; TRPM1 prom inh: -2; HIF-2a block: 45*

Results for COC(=O)C1=C(c2ccc(F)cc2OCc2ccccc2)C[C@@H]2CC[C@H]1N2C(=O)NCc1ccc(C(F)(F)F)cc1 ?
PAX8 inh HTS: 88*; EBV LMP1 NFkB: -2; Peg3 promoter: 37; Shn3 3UTR inh: 93*; TRPM1 prom inh: 10; HIF-2a block: 12

How did CCN1C[C@]2(COC)CC[C@H](OC)[C@@]34C1[C@]1(OCO[C@@]15C[C@H](OC)[C@H]1C[C@@H]3[C@@H]5[C@H]1OC)[C@@H](O)[C@H]24 do in these assays?
PAX8 inh HTS: -18; EBV LMP1 NFkB: 56*; Peg3 promoter: -2; Shn3 3UTR inh: 89*; TRPM1 prom inh: 8; HIF-2a block: 12

How did O=C(O)c1ccc(N=Cc2c(O)[nH]c(=O)[nH]c2=O)cc1 do in these assays?
PAX8 inh HTS: -2; EBV LMP1 NFkB: -10; Peg3 promoter: 1; Shn3 3UTR inh: -3; TRPM1 prom inh: -7; HIF-2a block: 15

Results for Cc1cccc(-n2c(/C=C/c3ccc([N+](=O)[O-])o3)nc3ccccc3c2=O)c1 ?
PAX8 inh HTS: 31; EBV LMP1 NFkB: 84*; Peg3 promoter: 86*; Shn3 3UTR inh: -47; TRPM1 prom inh: 86*; HIF-2a block: 20

What do the screens show for `CC1=C(O)C(=O)C=C2C1=CC=C1C2(C)CCC2(C)C3CC(C)(C(=O)O)CCC3(C)CCC12C` (configuration not stated)?
PAX8 inh HTS: 119*; EBV LMP1 NFkB: 88*; Peg3 promoter: 105*; Shn3 3UTR inh: 95*; TRPM1 prom inh: 94*; HIF-2a block: 92*

What do the screens show for `O=C(N/N=C/c1c(O)n(C2CCCCC2)c(=S)[nH]c1=O)c1ccccc1`?
PAX8 inh HTS: 10; EBV LMP1 NFkB: 10; Peg3 promoter: 2; Shn3 3UTR inh: -18; TRPM1 prom inh: 6; HIF-2a block: -2

Results for COc1cc(/C=C2\C(=O)NC(=O)N(c3ccccc3)C2=O)cc(OC)c1OC ?
EBV LMP1 NFkB: 0; Peg3 promoter: 3; Shn3 3UTR inh: -5; TRPM1 prom inh: -11; HIF-2a block: 14

Results for C[C@]12CCC3C(CC[C@H]4C[C@H](O)CC[C@]34C)C1CCC2=O (some centres not stated) ?
PAX8 inh HTS: -40; EBV LMP1 NFkB: 6; Peg3 promoter: 21; Shn3 3UTR inh: 86*; TRPM1 prom inh: 2; HIF-2a block: 5

Results for CCCCN1C(=O)/C(=C/C=C/c2ccco2)C(=O)NC1=S ?
PAX8 inh HTS: 20; EBV LMP1 NFkB: -4; Peg3 promoter: 5; Shn3 3UTR inh: 9; TRPM1 prom inh: 3; HIF-2a block: 16

Results for Fc1ccc(C(OCCN2CCCC2)c2ccc(F)cc2)cc1 ?
PAX8 inh HTS: -11; EBV LMP1 NFkB: inconclusive; Peg3 promoter: -8; Shn3 3UTR inh: 5; TRPM1 prom inh: -13; HIF-2a block: 18

What do the screens show for `COC(=O)C1=C(c2ccccc2OCc2ccccc2)C[C@@H]2CC[C@H]1N2C(=O)NCc1ccc(C(F)(F)F)cc1`?
PAX8 inh HTS: -2; EBV LMP1 NFkB: 15; Peg3 promoter: 14; Shn3 3UTR inh: 34; TRPM1 prom inh: 2; HIF-2a block: 9

What do the screens show for `O=C1Nc2ccccc2/C1=C/c1cnc[nH]1`?
EBV LMP1 NFkB: -1; Peg3 promoter: -11; Shn3 3UTR inh: -5; TRPM1 prom inh: 17; HIF-2a block: -202

Results for N#Cc1cccc(-c2ccc([C@H]3[C@@H](CO)N4CCCCN(C(=O)Cc5ccccc5)C[C@H]34)cc2)c1 ?
PAX8 inh HTS: 11

Results for Cc1ccccc1S(=O)(=O)N1[C@@H]2Cn3c(ccc(-c4cccnc4)c3=O)[C@H]1[C@@H](C(=O)O)[C@@H]2CO ?
PAX8 inh HTS: 9

How did O=C1NC(=S)NC(=O)C1=Cc1ccc(Br)s1 do in these assays?
PAX8 inh HTS: 7; EBV LMP1 NFkB: 0; Peg3 promoter: 28; Shn3 3UTR inh: -10; TRPM1 prom inh: 19; HIF-2a block: 79*

How did COc1ccc(C#Cc2ccc([C@H]3[C@@H](CO)N4CCCCN(C(=O)Cc5ccccc5)C[C@@H]34)cc2)cc1 do in these assays?
PAX8 inh HTS: 15

High-throughput results: PubChem, several laboratories
